Data reported in PubChem BioAssay (NCATS).
Records with an inconclusive call do not appear. Calls of active or inactive are those of the source. Unless noted, the call rests on the fitted dose curve; in most records, active means well fitted curve in the direction sought with a large enough effect; inconclusive means small, poorly fitted or top-dose-only effect, or another doubt; inactive means no such curve, though single readings can be large; an effect the other way counts as inactive or inconclusive.

Assays:
[1] = target: Lysosomal acid glucosylceramidase (Homo sapiens) (UniProt P04062); experiment: Glucocerebrosidase-p2 (AID 348; in the data active means potency below about 10 µM; further: potency means the concentration at half of the fitted maximal effect); details: purified GBA, blue fluorogenic substrate, 40 min
Sequence of Lysosomal acid glucosylceramidase (Homo sapiens) (P04062 whole entry, looked up): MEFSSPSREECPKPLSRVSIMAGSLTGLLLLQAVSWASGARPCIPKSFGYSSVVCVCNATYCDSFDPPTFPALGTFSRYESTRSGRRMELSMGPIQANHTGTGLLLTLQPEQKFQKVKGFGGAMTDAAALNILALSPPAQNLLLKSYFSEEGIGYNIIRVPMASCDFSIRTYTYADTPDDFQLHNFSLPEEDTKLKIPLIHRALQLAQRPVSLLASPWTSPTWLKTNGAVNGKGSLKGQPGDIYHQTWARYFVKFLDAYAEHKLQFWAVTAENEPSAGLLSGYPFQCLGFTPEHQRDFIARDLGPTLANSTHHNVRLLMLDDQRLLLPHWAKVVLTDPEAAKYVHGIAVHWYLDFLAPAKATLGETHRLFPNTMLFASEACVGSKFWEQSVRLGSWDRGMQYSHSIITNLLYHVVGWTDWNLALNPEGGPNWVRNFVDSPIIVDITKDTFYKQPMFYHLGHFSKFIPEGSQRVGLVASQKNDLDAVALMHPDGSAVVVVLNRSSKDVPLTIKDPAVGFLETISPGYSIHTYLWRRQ
In short: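 Normal human glucocerebrosidase (0.2 nM) with blue fluorogenic substrate (80 uM final) in citrate/phosphate pH 5.9 with 10mM sodium taurocholate, 0.01% tween-20; 40 min RT, NaOH/glycine stop; fluorescence Ex 365/Em 440; AC50 from a titration from 0.6 nM upwards.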

[2] = target: Cytochrome P450 1A2 (Homo sapiens) (UniProt P05177); experiment: p450-cyp1a2 (AID 410; calls by dose curve; further: potency means the concentration at half of the fitted maximal effect;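 on activity change, negative = inhibition: -100% = full effect of reference inhibitor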)
Sequence of Cytochrome P450 1A2 (Homo sapiens) (P05177 whole entry, looked up): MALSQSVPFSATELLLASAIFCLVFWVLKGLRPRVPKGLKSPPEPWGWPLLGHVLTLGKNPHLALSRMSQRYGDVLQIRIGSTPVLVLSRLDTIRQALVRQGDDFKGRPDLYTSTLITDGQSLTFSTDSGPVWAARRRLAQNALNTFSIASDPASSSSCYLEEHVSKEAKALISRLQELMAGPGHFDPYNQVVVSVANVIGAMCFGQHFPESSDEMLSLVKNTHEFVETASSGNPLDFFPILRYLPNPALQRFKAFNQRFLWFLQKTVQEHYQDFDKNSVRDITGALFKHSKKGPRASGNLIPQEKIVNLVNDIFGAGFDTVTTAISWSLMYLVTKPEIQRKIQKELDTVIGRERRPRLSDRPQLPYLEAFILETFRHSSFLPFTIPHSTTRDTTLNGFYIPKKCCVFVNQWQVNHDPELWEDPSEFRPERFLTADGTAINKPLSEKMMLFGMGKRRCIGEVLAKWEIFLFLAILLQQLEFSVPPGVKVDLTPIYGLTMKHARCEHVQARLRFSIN
In short: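 Luminescent demethylation readout: Luciferin-ME (100uM, equal to Km) turned over by 20nM CYP1A2 for 60 min at room temperature after NADPH regeneration addition, following 10 min compound preincubation. Normalization used 57 uM furafylline as full inhibition.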

[3] = target: Glucocorticoid receptor (Homo sapiens) (UniProt P04150); experiment: GR-GFP Redistribution (AID 450;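 active means compounds whose dose series gives a full or clear partial fitted curve of increased nuclear translocation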; further: potency means the concentration at half of the fitted maximal effect); details: U2OS GR-GFP nuclear translocation, laser cytometry, 2 h
Sequence of Glucocorticoid receptor (Homo sapiens) (P04150 whole entry, looked up, the tested form may be a part): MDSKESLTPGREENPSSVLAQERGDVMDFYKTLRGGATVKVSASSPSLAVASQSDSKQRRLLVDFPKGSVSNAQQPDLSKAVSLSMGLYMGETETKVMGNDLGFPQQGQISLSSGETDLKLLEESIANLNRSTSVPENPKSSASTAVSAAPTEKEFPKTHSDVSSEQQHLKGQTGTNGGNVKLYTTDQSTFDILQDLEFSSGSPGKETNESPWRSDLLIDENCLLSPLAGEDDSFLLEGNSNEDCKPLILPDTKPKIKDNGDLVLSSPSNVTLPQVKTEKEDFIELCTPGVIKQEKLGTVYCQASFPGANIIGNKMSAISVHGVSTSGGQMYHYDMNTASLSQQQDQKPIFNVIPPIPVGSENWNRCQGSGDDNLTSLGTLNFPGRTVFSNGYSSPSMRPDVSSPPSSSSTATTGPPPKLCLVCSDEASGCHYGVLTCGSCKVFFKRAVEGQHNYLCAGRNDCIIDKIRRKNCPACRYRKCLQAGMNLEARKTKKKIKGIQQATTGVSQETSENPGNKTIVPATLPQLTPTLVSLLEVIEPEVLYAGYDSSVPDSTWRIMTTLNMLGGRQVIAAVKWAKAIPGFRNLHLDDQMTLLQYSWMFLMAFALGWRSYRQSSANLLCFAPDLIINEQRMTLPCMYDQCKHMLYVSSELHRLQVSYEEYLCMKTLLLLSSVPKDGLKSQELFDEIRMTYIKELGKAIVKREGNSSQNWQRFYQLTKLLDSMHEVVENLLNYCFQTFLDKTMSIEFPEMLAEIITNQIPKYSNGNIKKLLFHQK

[4] = target: Glucocorticoid receptor (Homo sapiens) (UniProt P04150); experiment: GR-EFC Redistribution (AID 451; calls by dose curve; further: potency means the concentration at half of the fitted maximal effect); details: CHO-K1 GR-EFC translocation, beta-gal luminescence, 2 h
In short: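 Translocation of GR-ED fusion to nuclear EA restores b-gal, read by luminescence after 1 h room-temperature detection. Engineered CHO-K1 biosensor cells, 1,000/well, exposed 2 h at 37 C to titrations up to 46 uM final.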

[5] = target: 3',5'-cyclic-AMP phosphodiesterase 4B (Homo sapiens) (UniProt Q07343); experiment: qHTS Assay for Inhibitors of PDE-IV (AID 607; active means well fitted activation curve with a large enough effect in the main read-out, with a control signal flat, not every such curve was filed as active; further: % of control where 0% means no effect)
Sequence of 3',5'-cyclic-AMP phosphodiesterase 4B (Homo sapiens) (Q07343 whole entry, looked up): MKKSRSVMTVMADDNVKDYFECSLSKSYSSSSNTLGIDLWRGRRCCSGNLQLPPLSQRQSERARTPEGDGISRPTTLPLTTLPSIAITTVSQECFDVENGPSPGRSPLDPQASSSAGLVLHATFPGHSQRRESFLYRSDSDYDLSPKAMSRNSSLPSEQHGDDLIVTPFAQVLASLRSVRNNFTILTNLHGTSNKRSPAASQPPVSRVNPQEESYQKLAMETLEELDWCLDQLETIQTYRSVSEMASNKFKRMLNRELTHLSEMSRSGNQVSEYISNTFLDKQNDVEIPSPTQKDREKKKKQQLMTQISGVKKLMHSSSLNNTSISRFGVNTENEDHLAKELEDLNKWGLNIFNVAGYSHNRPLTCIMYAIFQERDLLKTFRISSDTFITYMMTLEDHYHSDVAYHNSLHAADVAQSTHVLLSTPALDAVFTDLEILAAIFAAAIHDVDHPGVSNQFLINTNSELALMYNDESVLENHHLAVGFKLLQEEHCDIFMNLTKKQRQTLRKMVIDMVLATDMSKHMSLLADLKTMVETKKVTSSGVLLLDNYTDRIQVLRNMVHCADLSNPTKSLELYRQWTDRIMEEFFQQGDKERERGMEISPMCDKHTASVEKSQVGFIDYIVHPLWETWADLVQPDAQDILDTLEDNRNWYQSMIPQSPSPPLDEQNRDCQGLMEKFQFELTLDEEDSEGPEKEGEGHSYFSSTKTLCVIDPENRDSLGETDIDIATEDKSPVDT
In short: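 ACTOne HEK293 cells carry a modified cAMP-gated CNG channel and express endogenous PDE4; plated 1000 cells/well, compounds up to 22.9 uM final. Membrane-potential dye fluorescence (ex 535/em 590) was read; parental cells received 10 uM forskolin + 100 uM RO 20-1724.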

[6] = target: Cytochrome P450 3A4 (Homo sapiens) (UniProt P08684); experiment: qHTS Assay for Activators of Cytochrome P450 3A4 (AID 885); further: nearly all actives have a fitted effect of over 65% in size
Sequence of Cytochrome P450 3A4 (Homo sapiens) (P08684 whole entry, looked up): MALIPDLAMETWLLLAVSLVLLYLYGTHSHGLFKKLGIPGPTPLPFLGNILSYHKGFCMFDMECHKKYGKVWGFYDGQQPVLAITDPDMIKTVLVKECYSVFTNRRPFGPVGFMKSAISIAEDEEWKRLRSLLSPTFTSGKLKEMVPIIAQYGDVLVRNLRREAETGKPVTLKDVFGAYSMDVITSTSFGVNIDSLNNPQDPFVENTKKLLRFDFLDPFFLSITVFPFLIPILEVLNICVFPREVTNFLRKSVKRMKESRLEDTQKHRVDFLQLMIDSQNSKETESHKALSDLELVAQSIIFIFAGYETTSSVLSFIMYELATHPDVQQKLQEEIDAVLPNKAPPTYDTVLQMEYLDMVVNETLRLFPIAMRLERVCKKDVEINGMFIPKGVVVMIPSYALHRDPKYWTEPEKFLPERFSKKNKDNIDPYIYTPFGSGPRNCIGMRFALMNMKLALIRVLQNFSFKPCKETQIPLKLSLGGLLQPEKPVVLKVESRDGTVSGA
In short: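 CYP3A4 activity: Luciferin-PPXE O-dealkylation, 25uM substrate, 200mM KPO4, RT throughout. Read-out is luciferase luminescence; higher values reflect activation.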

[7] = qHTS Assay for Identification of Small Molecule Agonists for Hypoxia Response Element Signaling Pathway (AID 914; active means well fitted activation curve with a large enough effect in the signal ratio, with a control signal flat, not every such curve was filed as active; the % refers to the signal ratio; further: potency means the concentration at half of the fitted maximal effect; on activation: % of control where 0% means no effect); details: ME-180 HRE-bla reporter, beta-lactamase ratio, CoCl2, 17 h; activation: stronger effect = higher value
In short: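 A beta-lactamase reporter under hypoxia response element control in ME-180 cells served as the system. Compound titrations plus EC50 CoCl2 ran 17 h at 37 degrees Celsius; AC50 values were fitted from %Activity.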

[8] = qHTS Assay for Lipid Storage Modulators (AID 1519; calls by dose curve); details: Drosophila S3 cells, BODIPY lipid droplet/cell ratio, laser cytometry, cells loaded with oleic acid; for activity change, negative = inhibition: at 57.5 µM (top of the series)
In short: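 Cells seeded at 5,000 per well were treated with compounds over a concentration series and loaded with oleic acid (400 uM, as added). Lipid droplet fluorescence (488 nm excitation, 500-530 nm channel) was read by laser-scanning cytometry and normalized to 20 uM Triacsin C.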

[9] = target: Dual specificity protein kinase CLK4 (Homo sapiens) (UniProt Q9HAZ1); experiment: qHTS Assay for Inhibitors of CDC-like Kinase 4 (Kinase-Glo Assay) (AID 1770); further: on the % scale 0 is the no-effect control and ±100 the full control effect; nearly all actives have a fitted effect of over 65% in size
Sequence of Dual specificity protein kinase CLK4 (Homo sapiens) (Q9HAZ1 whole entry, looked up): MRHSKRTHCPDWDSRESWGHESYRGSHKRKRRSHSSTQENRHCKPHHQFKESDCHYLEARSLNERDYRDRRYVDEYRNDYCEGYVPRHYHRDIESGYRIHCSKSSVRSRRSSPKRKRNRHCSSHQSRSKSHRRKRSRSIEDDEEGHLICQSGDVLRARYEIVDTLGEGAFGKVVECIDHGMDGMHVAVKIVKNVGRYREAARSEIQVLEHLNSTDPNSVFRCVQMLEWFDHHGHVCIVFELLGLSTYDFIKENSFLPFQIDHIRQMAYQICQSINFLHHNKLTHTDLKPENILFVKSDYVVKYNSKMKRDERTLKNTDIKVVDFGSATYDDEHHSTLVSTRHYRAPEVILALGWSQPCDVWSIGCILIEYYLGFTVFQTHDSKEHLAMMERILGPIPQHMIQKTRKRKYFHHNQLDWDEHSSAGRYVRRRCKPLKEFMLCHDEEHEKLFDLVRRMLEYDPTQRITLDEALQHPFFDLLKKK
In short: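 Readout: Kinase-Glo luminescence from ATP left after a 4.5 h room-temperature reaction of 25 nM Clk4 with 100 uM RS peptide and 1 uM ATP (final). Buffer: 25 mM Tris pH 7.5, 10 mM MgCl2.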

[10] = target: Dual specificity protein kinase CLK4 (Homo sapiens) (UniProt Q9HAZ1); experiment: qHTS Assay for Inhibitors of CDC-like Kinase 4 (ADP-Glo Assay) (AID 1771); further: on the % scale 0 is the no-effect control and ±100 the full control effect; nearly all actives have a fitted effect of over 70% in size
In short: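 ADP production was read by ADP-Glo luminescence after residual ATP depletion, following 1 h room-temperature reaction of 25 nM Clk4, 1 uM ATP and 100 uM RS peptide with MgCl2, EGTA, DTT and Triton X-100.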

[11] = target: Dual specificity protein kinase CLK4 (Homo sapiens) (UniProt Q9HAZ1); experiment: qHTS Assay for Inhibitors of CDC-like Kinase 4 (ADP-FP Assay) (AID 1795);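 further: recombinant human CLK4 phosphorylating RS repeat peptide at 1 µM ATP; on the % scale 0 is the no-effect control and ±100 the full control effect; nearly all actives have a fitted effect of over 60% in size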
In short: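 FP readout: Orange Transcreener ADP2 tracer (4 nM) plus ADP antibody, read after 30 min at room temperature. Kinase step: 6.25 nM Clk4, 100 uM RS peptide, 1 uM ATP, pH 7.5, 1 h.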

[12] = target: Ubiquitin carboxyl-terminal hydrolase 1 (Homo sapiens) (UniProt O94782); experiment: Inhibitors of USP1/UAF1: Pilot qHTS (AID 504865);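 further: rhodamine fluorescence freed from ubiquitin-rhodamine substrate followed over time; top concentration of the series differs between compounds; on the % scale 0 is the no-effect control and ±100 the full control effect; nearly all actives have a fitted effect of over 35% in size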
Sequence of Ubiquitin carboxyl-terminal hydrolase 1 (Homo sapiens) (O94782 whole entry, looked up): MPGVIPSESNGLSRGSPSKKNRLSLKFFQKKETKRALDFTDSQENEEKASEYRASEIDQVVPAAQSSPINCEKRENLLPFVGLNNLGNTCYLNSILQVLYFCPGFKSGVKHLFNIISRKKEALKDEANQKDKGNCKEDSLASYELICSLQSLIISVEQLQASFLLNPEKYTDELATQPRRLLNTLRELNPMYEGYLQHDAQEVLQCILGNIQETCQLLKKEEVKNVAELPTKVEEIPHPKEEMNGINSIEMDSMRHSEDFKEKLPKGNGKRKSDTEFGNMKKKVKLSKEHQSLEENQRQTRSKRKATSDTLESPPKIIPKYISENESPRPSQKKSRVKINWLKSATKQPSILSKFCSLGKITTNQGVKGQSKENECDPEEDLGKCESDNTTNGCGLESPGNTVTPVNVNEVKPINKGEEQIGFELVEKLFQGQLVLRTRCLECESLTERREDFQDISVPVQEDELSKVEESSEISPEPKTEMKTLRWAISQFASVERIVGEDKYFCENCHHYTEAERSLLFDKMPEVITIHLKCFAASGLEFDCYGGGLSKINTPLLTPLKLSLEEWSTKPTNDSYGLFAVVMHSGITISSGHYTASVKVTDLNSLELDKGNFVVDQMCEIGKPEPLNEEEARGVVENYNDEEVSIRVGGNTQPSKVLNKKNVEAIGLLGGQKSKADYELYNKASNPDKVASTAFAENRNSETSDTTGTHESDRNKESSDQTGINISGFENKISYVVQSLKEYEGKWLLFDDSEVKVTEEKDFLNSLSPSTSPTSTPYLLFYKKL
In short: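 1nM USP1/UAF1 + cpd, 15 min RT; start w/ Ub-Rho 150nM final; kinetic FL 480/540 nm, 6 reads q60 s. Buffer 50mM HEPES pH 7.8, 0.5mM EDTA, 1mM TCEP, 0.01% Tween-20, 0.1 mg/ml BSA.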

[13] = Counterscreen qHTS for small molecule stabilizers of the endoplasmic reticulum resident proteome: GLuc-NoTag assay (AID 1508627);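 further: 0% = thapsigargin alone and -100% = DMSO vehicle control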
In short: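 Counterscreen line: SH-SY5Y-GLuc-NoTag cells, treated with compound 19 hr before a 4 hr, 100 nM thapsigargin calcium depletion. Secreted Gaussia luciferase in the medium was measured by luminescence after coelenterazine was added (0.07x final), with cells unlysed.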

[14] = Confirmatory qHTS for small molecule stabilizers of the endoplasmic reticulum resident proteome: Secreted ER Calcium Modulated Protein (SERCaMP) assay (AID 1508628); further: nearly all actives have a fitted effect of over 40% in size; further: potency means the concentration at half of the fitted maximal effect
In short: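 Reporter secretion upon ER calcium depletion (100 nM thapsigargin, 4 h, 37C) is measured as medium luminescence with coelenterazine, after 16 h compound pretreatment of SH-SY5Y-GLuc-SERCaMP cells; primary at three concentrations up to 38.3 uM, follow-up at 11 (up to 76.6 uM).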

[15] = AP1 Signaling Pathway (AID 357; active means well fitted curve in either direction with a large enough effect, not every such curve was filed as active;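 further: ME-180 reporter cells stimulated with EGF at its EC50 level; on the % scale 0 is the no-effect control and ±100 the full control effect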); details: ME-180 AP-1-bla reporter, EGF-induced, beta-lactamase ratio, 5 h; at 7.69 µM (top of the series) unless noted
In short: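 Modulation of EGF-driven AP-1 transcription was assessed with a beta-lactamase reporter in ME-180 cells. Compound and EC50 EGF were co-incubated 5 hours at 37 °C before 2.5-hour CCF4 loading at room temperature and dual-emission reading.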

[16] = NFAT Signaling Pathway (AID 444; active means well fitted curve in either direction with a large enough effect, not every such curve was filed as active;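 further: carbachol stimulus at about its EC50 of 1 µM final; on the % scale 0 is the no-effect control and ±100 the full control effect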); details: Jurkat NFAT-bla M1, carbachol, beta-lactamase ratio, 5 h; at 7.69 µM (top of the series) unless noted
In short: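 Read-out: CCF4 FRET ratio (460 nm/530 nm) after 1 h RT dye loading, used for %activity and AC50 from titration series. Cells: Jurkat NFAT-β-lactamase/M1 line, treated with compound plus 1 uM carbachol for 5 h, 37 °C.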

[17] = Stat Signaling Pathway (AID 446; active means well fitted curve in either direction with a large enough effect, not every such curve was filed as active;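 further: ME-180 cervical cancer cells given 40 pM IL-6 alongside compound; SIE-controlled beta-lactamase reporter measured as 460/530 nm FRET emission ratio; on the % scale 0 is the no-effect control and ±100 the full control effect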); details: ME-180 (cervical carcinoma) SIE beta-lactamase reporter, IL-6 stimulated, 5 h; at 7.69 µM (top of the series) unless noted
In short: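 Compound effects on IL-6-induced STAT reporter activity were measured in ME-180 cells. After overnight culture, cells were co-treated with 40 pM IL-6 for 5 hrs before beta-lactamase substrate loading at room temperature.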

[18] = target: Mitogen-activated protein kinase 10 (Mus musculus) (UniProt Q61831); experiment: JNK3 AlphaScreen Assay (AID 530; active means well fitted curve in either direction with a large enough effect, not every such curve was filed as active;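 further: kinase came from lysate of stimulated human HepG2 cells; signal reports phosphorylation of biotinylated GST-cJun 1-79 at Ser73 with 10 µM ATP; on the % scale 0 is the no-effect control and ±100 the full control effect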)
In short: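 qHTS titrations with 15 min compound pre-incubation before adding ATP (10 uM final). Read-out: AlphaScreen of Ser73-phosphorylated biotin-GST-cJun using HepG2 lysate JNK3 activated by IL-1β and TNFα.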

[19] = measured here: cell count channel max response
[20] = measured here: lipid channel max response

COc1cccc(Cn2c(=O)c(-c3ccccc3)nc3cnc(N4CCNCC4)nc32)c1
active: Potency [2] 3.16 µM | Potency [7] 3.16 µM
8.56%: max response [8, 19]
11.2%: max response [8, 20]
inactive: Potency [1] > 11.4 µM | Potency [3] > 9.22 µM | Potency [4] > 46 µM | Potency [5] | Potency [6] | activity change, negative = inhibition [8] 4.45% | Potency [9] | Potency [10] | Potency [11] | Potency [12] | Potency [13]

C=C1CCC[C@]2(C)C[C@H]3OC(=O)[C@H](CNCCc4ccccc4OC)C3CC12 (some centres undefined)
inactive: Potency [14]

Cc1nc2cnc(N3CCNCC3)nc2n(Cc2ccc(F)cc2)c1=O
active: Potency [2] 12.6 µM | Potency [14] 20 µM
19.5%: max response [8, 20]
14.9%: max response [8, 19]
inactive: Potency [1] > 11.4 µM | activity change, negative = inhibition [15] 7.46% | activity change, negative = inhibition [16] -14.9% | activity, negative = inhibition [17] 7.66% | Potency [3] > 9.22 µM | Potency [4] > 46 µM | outcome [18] | Potency [6] | activity change, negative = inhibition [8] 2.97%

O=C(Nc1cccc(F)c1)N1CCCC2(CCNCC2)C1
inactive: Potency [1] > 11.4 µM | activity change, negative = inhibition [15] -6.17% | Potency [2] | activity change, negative = inhibition [16] 12.2% | activity, negative = inhibition [17] -5.47% | outcome [18] | Potency [5] | Potency [6] | Potency [13]

CN1CCN(c2ncc3nc(-c4ccccc4)c(=O)n(-c4ccccc4)c3n2)CC1
active: Potency [7] 3.16 µM | Potency [14] 25.1 µM
inactive: Potency [1] > 11.4 µM | Potency [3] > 9.22 µM | Potency [4] > 46 µM | outcome [18] | Potency [5] | Potency [13]

CN1CCN(c2ncc3nc(-c4cccs4)c(=O)n(-c4ccccc4)c3n2)CC1
18.9%: max response [8, 20]
active: Potency [2] 3.16 µM
22.3%: max response [8, 19]
inactive: Potency [1] > 11.4 µM | Potency [3] > 9.22 µM | Potency [4] > 46 µM | outcome [18] | Potency [5] | Potency [6] | activity change, negative = inhibition [8] -0.619% | Potency [9] | Potency [10] | Potency [11] | Potency [12] | Potency [13]

COc1ccc(-n2c(=O)cnc3cnc(N4CCNCC4)nc32)cc1
inactive: Potency [1] > 11.4 µM | activity change, negative = inhibition [15] -7.32% | activity change, negative = inhibition [16] 0.78% | activity, negative = inhibition [17] -6.65% | Potency [3] > 9.22 µM | Potency [4] > 46 µM | outcome [18] | Potency [5] | Potency [13]
active: Potency [2] 12.6 µM

CN(C)c1nccc(N(Cc2ccccc2)Cc2ccccc2)c1C#N
inactive: Potency [13]

O=C(c1cc(C(F)(F)F)cc(C(F)(F)F)c1)N1CCC2(CC1)CCN(c1ccccn1)CC2
10.4%: max response [8, 19]
1.85%: max response [8, 20]
inactive: Potency [1] 10.2 µM | activity change, negative = inhibition [15] -6.99% | Potency [2] | activity, negative = inhibition [17] -1.33% | Potency [4] > 46 µM | outcome [18] | Potency [5] | activity change, negative = inhibition [8] -8.11% | Potency [13]

COc1cc(OC)cc(C(=O)N2CCN(Cc3ccccc3C(F)(F)F)CC2)c1
inactive: Potency [14]

O=C(c1ccco1)N1CCC[C@@]2(CCN(c3ccncc3)C2)C1
inactive: Potency [1] > 11.4 µM | activity change, negative = inhibition [15] 0.424% | activity, negative = inhibition [17] 1.83% | Potency [4] > 46 µM | outcome [18] | Potency [5] | Potency [6] | Potency [13]
active: Potency [2] 12.6 µM | Potency [14] 28.2 µM

Cc1nc2cnc(N3CCN(C)CC3)nc2n(-c2ccccc2)c1=O
inactive: activity change, negative = inhibition [15] -10.2% | activity change, negative = inhibition [16] -6.35% | activity, negative = inhibition [17] -7.64% | Potency [3] > 9.22 µM | outcome [18] | Potency [5] | activity change, negative = inhibition [8] 2.71% | Potency [9] | Potency [10] | Potency [11] | Potency [12] | Potency [13]
7.19%: max response [8, 20]
active: Potency [2] 3.98 µM
7.22%: max response [8, 19]

CN1CCN(c2ncncc2-c2ccccc2C(F)(F)F)CC1
25.9%: max response [8, 19]
inactive: Potency [1] > 11.4 µM | activity change, negative = inhibition [15] 1.62% | activity, negative = inhibition [17] 0.819% | Potency [3] > 46 µM | Potency [4] > 46 µM | outcome [18] | Potency [5] | Potency [6] | activation [7] 5.49% | activity change, negative = inhibition [8] 6.69% | Potency [9] | Potency [10] | Potency [11] | Potency [12] | Potency [13]
active: Potency [2] 31.6 µM
29.8%: max response [8, 20]

COc1ccc(-n2c(=O)c(-c3ccccc3)nc3cnc(N4CCNCC4)nc32)cc1
inactive: Potency [1] > 11.4 µM | Potency [3] > 9.22 µM | Potency [4] > 46 µM | outcome [18] | Potency [5] | Potency [9] | Potency [10] | Potency [11] | Potency [12] | Potency [13]
active: Potency [2] 15.8 µM | Potency [7] 3.16 µM

O=c1c(-c2ccc(Cl)cc2)nc2cnc(Oc3ccccc3)nc2n1C1CC1
active: Potency [14] 35.5 µM
inactive: Potency [1] > 11.4 µM | activity change, negative = inhibition [15] -21% | activity change, negative = inhibition [16] -2.33% | activity, negative = inhibition [17] -4.95% | Potency [3] > 9.22 µM | Potency [4] > 46 µM | outcome [18] | Potency [5] | Potency [13]
